Consider 38 molecules from PubChem BioAssay (NCATS).

“And” between values parts separate entries of the source, which are not always exact repeats. Identical values can stand only once. Results filed as inconclusive are left out. Where a call stands in place of a potency, no number is given. The source made the active and inactive calls. Unless noted, the call rests on the fitted dose curve.

The target in experiment [1] is Bile acid receptor (Homo sapiens) (UniProt Q96RI1). The experiment in a line: qHTS assay for small molecule agonists of farnesoid X receptor signaling (AID 588527). The settings on record: HEK293T FXR-UAS-bla, beta-lactamase ratio, 16 h; stronger effect = higher value. In outline:
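Agonist-mode beta-lactamase reporter in GeneBLAzer FXR-UAS-bla HEK293T cells, titration up to 92 uM, 16 h exposure at 37 C, CCF4 fluorescence. Response scaled to DMSO (0%) and 100 uM chenodeoxycholic acid (100%), then Hill-fitted for EC50 and efficacy.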
For orientation: In qHTS, concentration-response curves come from the screen itself.

Experiment [2] addresses Peroxisome proliferator-activated receptor delta (Homo sapiens) (UniProt Q03181). The experiment can be described thus: qHTS assay for small molecule agonists of peroxisome proliferator-activated receptor delta signaling (AID 588534). The settings on record: HEK293T PPARdelta-UAS-bla, beta-lactamase ratio, 18 h; series mostly up to 76.7 µM. In outline: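 Agonist-mode beta-lactamase reporter readout (CCF4 dye, 2 h at RT) after 18 h at 37 °C exposure to a titration; Hill-equation fitting gave EC50 and maximal response.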

The target of experiment [3] is Glucocorticoid receptor (Homo sapiens) (UniProt P04150). The experiment can be described thus: qHTS assay for small molecule antagonists of glucocorticoid receptor signaling (AID 588533; active means well fitted inhibition curve with a large enough effect in the signal ratio, with a control signal flat, not every such curve was filed as active; the % refers to the signal ratio;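 further: cells stimulated with 2 nM dexamethasone as agonist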). The settings on record: HeLa MMTV-bla, GRE beta-lactamase ratio, antagonist mode, 18 h; series mostly up to 76.8 µM. In short, it runs like this:
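Antagonist-mode qHTS: compound titrations added to GRE-bla HeLa cells, then dexamethasone 2 nM final; 18 h, 37 C. CCF4 FRET fluorescence normalized to dexamethasone and DMSO; IC50 from Hill fit.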

For experiment [4] the target is unchanged. The experiment can be described thus: qHTS assay for small molecule agonists of glucocorticoid receptor signaling (AID 588532; active means well fitted curve in the direction sought with a large enough effect in the signal ratio, with a control signal flat; the % refers to the signal ratio). The settings on record: HeLa MMTV-bla, beta-lactamase ratio, agonist, 18 h; stronger effect = higher value; percent of dexamethasone control, DMSO zero. In outline: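 MMTV-bla HeLa beta-lactamase reporter cells in 1% charcoal/dextran FBS medium, compounds up to 92 uM for 18 h at 37 C, CCF4 readout; normalized to 0.1 uM dexamethasone (100%), EC50 and efficacy from Hill fits.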

Experiment [5] in a line: qHTS assay for small molecule antagonists of peroxisome proliferator-activated receptor delta signaling (AID 588535; active means well fitted inhibition curve with a large enough effect in the signal ratio, with a control signal flat, not every such curve was filed as active; the % refers to the signal ratio;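 on max response: cells co-treated with a PPAR-delta agonist as stimulator during compound exposure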). To be noted: HEK293T PPARd-UAS-bla, beta-lactamase FRET ratio, 18 h; 460 nm channel. In short, it runs like this: (§1)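 Fluorescence from CCF4-loaded GeneBLAzer PPAR-delta-UAS-bla HEK293T cells (2 hrs RT loading) quantified reporter inhibition after an 18 hr, 37 C compound exposure across a titration.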

Experiment [6] has as its target Peroxisome proliferator-activated receptor delta (Homo sapiens) (UniProt Q03181). The experiment is described as above. The settings on record: HEK293T PPARd-UAS-bla, beta-lactamase FRET ratio, 18 h; series mostly up to 76.7 µM. In short, it runs like this:
as §1

In experiment [7] the target is Bile acid receptor (Homo sapiens) (UniProt Q96RI1). The experiment can be described thus: qHTS assay for small molecule antagonists of farnesoid X receptor signaling (AID 588526). The settings on record: HEK293T FXR-UAS-bla, beta-lactamase ratio, antagonist mode; series mostly up to 76.7 µM. In short, it runs like this: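 Antagonist mode: titrated compounds tested against chenodeoxycholic acid stimulation (normalized to 50 uM CDCA and DMSO) in GeneBLAzer HEK293T cells for 16 h. Beta-lactamase read by CCF4 fluorescence; IC50 from Hill fits.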
Chain of Bile acid receptor (Homo sapiens) (Q96RI1 whole entry, looked up): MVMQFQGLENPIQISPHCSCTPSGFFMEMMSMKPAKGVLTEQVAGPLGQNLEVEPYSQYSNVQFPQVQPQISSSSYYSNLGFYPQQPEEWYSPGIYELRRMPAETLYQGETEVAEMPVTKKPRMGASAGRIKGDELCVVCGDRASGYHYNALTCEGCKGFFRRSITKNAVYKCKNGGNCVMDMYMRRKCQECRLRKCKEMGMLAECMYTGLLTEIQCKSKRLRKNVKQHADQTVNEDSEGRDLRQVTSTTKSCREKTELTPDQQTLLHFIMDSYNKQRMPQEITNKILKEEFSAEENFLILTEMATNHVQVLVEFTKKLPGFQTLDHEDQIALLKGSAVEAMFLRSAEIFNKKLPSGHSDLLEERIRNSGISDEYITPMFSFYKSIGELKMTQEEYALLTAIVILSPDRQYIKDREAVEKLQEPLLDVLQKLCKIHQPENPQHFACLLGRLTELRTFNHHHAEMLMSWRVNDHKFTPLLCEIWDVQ

Chain of Peroxisome proliferator-activated receptor delta (Homo sapiens) (Q03181 whole entry, looked up): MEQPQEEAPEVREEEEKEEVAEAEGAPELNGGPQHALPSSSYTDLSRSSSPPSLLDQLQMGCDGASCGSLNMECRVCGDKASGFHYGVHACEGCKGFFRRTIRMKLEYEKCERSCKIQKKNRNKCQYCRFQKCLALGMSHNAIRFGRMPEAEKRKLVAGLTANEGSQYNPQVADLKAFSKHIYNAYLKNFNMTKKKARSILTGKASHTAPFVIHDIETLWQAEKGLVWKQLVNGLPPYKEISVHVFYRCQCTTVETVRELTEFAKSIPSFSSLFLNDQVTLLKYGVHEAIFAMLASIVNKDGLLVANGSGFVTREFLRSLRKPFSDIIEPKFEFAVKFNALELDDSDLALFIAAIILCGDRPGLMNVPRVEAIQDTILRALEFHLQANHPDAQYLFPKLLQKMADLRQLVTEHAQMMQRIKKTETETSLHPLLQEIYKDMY
Chain of Glucocorticoid receptor (Homo sapiens) (P04150 whole entry, looked up): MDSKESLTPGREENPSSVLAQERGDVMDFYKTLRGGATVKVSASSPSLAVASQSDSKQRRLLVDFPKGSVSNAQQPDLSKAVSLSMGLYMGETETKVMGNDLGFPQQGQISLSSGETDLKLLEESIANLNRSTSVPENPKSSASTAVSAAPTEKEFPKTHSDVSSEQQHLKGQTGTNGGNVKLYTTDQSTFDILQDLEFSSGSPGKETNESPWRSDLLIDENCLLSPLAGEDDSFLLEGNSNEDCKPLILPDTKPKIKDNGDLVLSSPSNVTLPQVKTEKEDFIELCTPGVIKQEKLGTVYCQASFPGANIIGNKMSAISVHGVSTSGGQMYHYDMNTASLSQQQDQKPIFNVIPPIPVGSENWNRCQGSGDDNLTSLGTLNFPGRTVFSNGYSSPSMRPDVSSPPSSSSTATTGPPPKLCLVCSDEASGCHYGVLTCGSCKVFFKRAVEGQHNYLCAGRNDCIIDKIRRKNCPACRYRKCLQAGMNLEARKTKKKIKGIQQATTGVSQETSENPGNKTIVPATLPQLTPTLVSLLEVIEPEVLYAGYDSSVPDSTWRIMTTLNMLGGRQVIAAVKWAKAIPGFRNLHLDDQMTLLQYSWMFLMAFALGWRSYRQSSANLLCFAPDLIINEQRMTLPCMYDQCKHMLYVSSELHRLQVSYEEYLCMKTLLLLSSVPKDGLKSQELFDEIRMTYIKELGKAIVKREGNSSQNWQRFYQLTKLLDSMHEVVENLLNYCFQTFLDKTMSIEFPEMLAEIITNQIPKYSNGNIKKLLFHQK

As to `CCCCCCCCCCCCCC(=O)OC(C)C`, the activation in experiment [1] is -0.914% (inactive). Further, the result in experiment [2] was inactive.

Take `C[C@]12C[C@H](O)[C@H]3[C@@H](CCC4=CC(=O)CC[C@@]43C)[C@@H]1CC[C@@H]2C(=O)CO`: the activation in experiment [1] is -2.3% (inactive). For the same molecule, the outcome in experiment [2] was inactive.

Take `O=C(NO)c1ccccc1`: the activation in experiment [1] is -3.15% (inactive). Moreover, the result in experiment [2] was inactive.

Turning to `CN1C(=O)c2ccccc2C1=O`, the result in experiment [2] was inactive.

Turning to `O=C(O)c1cc(Oc2ccc(C(F)(F)F)cc2Cl)ccc1[N+](=O)[O-]`, the Potency result in experiment [3] was “inactive”.

As for `[Cl][In]([Cl])[Cl]`, the result in experiment [2] was inactive.

For `COc1ccccc1O`, the activation in experiment [1] is -0.0206% (inactive) and -3.83% (inactive) and 1.01% (inactive). In addition, the outcome in experiment [2] was inactive.

Consider `OCc1c[nH]c2ccccc12`, for which the activation in experiment [1] is 1.66% (inactive). In addition, in experiment [2], the outcome was inactive.

For the molecule `O=S(=O)(O)C(F)(F)C(F)(F)C(F)(F)C(F)(F)F`, the activation in experiment [4] was 0.888% (inactive). The Potency entry in experiment [3] and in experiment [6] was “inactive” each time. The result in experiment [2] was inactive. The max response in experiment [5] is 48.3% and 16.2%.

Regarding `ClC1=C(Cl)[C@]2(Cl)[C@@H]3[C@@H]4C[C@@H]([C@H]5O[C@@H]45)[C@@H]3[C@@]1(Cl)C2(Cl)Cl`, the activation in experiment [4] was -15% (inactive). Moreover, the Potency entry in experiment [3] and in experiment [6] was “inactive” in each case. Also, the outcome in experiment [2] was inactive. Besides, the max response in experiment [5] came to 34.4%.

As to `CC1=NN(c2ccccc2)C(=O)C1`, the activation in experiment [1] was -5.46% (inactive) and -0.633% (inactive). Further, in experiment [2], the result was inactive.

As to `C=CCNC(N)=S`, the result in experiment [2] was inactive.

Regarding `Clc1cnc(Oc2ccc(Oc3ncc(Cl)cc3Cl)cc2)c(Cl)c1`, the outcome in experiment [7] and in experiment [2] was inactive. Further, the activation in experiment [1] is 0.177% (inactive); in experiment [4], -2.42% (inactive). Also, the Potency entry in experiment [3] and in experiment [6] was “inactive” in each case. In addition, the max response in experiment [5] amounted to 17%.

In the case of `COc1ccc(C(c2ccc(OC)cc2)C(Cl)(Cl)Cl)cc1`, the activation is 7.99% (inactive) and 4.38% (inactive) and 7.59% (inactive) in experiment [1]; 4.73% (inactive) and 3.18% (inactive) and 4.31% (inactive) in experiment [4]. Further, in experiment [2], the result was inactive.

With `Nc1ccc(O)c([N+](=O)[O-])c1`, the outcome in experiment [2] was inactive.

On to `Nc1ccccc1N`, for which the result in experiment [2] was inactive.

Consider `C1=CC2C3C=CC(C3)C2C1` (configuration not stated), for which, in experiment [1], the activation is -0.353% (inactive).

With `S=c1[nH]c2ccccc2s1`, the activation in experiment [1] is -0.945% (inactive) and -0.0694% (inactive). For the same molecule, the result in experiment [2] was inactive.

In the case of `O=c1cc(-c2ccccc2)oc2ccccc12`, the outcome in experiment [2] was inactive.

In the case of `CN(C)c1ccc(N=NS(=O)(=O)O)cc1`, the result in experiment [2] was inactive.

With `Brc1ccccc1-c1ccccc1`, in experiment [2], the result was inactive.

As to `CCCCOC(=O)c1ccccc1C(=O)OCc1ccccc1`, in experiment [4], the activation is 3.04% (inactive) and 3.89% (inactive). Moreover, the Potency result in experiment [3] and in experiment [6] was “inactive” throughout. Further, the result in experiment [2] was inactive. In addition, in experiment [5], the max response is -18.4% and -2.86%.

Turning to `CO/C=C(/C(=O)OC)c1ccccc1Oc1cc(Oc2ccccc2C#N)ncn1`, the activation in experiment [4] is -0.939% (inactive). The outcome in experiment [2] was inactive.

On to `O=C(Oc1ccccc1)c1cccc(C(=O)Oc2ccccc2)c1`, for which the activation in experiment [1] is 0.748% (inactive).

As to `Nc1nc2ccc([N+](=O)[O-])cc2s1`, in experiment [2], the result was inactive.

As for `Cc1ccc(N)cc1O`, in experiment [2], the outcome was inactive.

On to `CCCCCCCCCC(CC)c1ccc(S(=O)(=O)O)cc1` (configuration not stated), for which the activation in experiment [4] was 8.71% (inactive) and 0.614% (inactive). In addition, the Potency result in experiment [3] and in experiment [6] was “inactive” in each case. In addition, in experiment [2], the outcome was inactive. In addition, in experiment [5], the max response was -20.6% and 1.67%.

Turning to `O=C1NS(=O)(=O)c2ccccc21`, the result in experiment [2] was inactive.

Regarding `CS(=O)(=O)c1ccc(C(=O)C2C(=O)CCCC2=O)c([N+](=O)[O-])c1`, the outcome in experiment [7] was inactive. For the same molecule, the activation was -1.16% (inactive) in experiment [1] and 6.35% (inactive) in experiment [4]. Also, in experiment [5], the max response came out at 30.2%. The Potency entry in experiment [6] was “inactive”.

As to `COC(=O)c1c(Cl)c(Cl)c(C(=O)OC)c(Cl)c1Cl`, the activation in experiment [1] is 2.52% (inactive). The outcome in experiment [2] was inactive.

In the case of `CCCCCCCCOc1ccc(C(=O)c2ccccc2)c(O)c1`, in experiment [1], the activation was -1.08% (inactive). Besides, the result in experiment [2] was inactive.

With `CN(C)NC(=O)CCC(=O)O`, the result in experiment [2] was inactive. For the same molecule, the max response in experiment [5] is -12.7% and 32.6%. Moreover, the Potency entry in experiment [6] is “inactive”.

With `CCCOC(=O)c1ccc(O)cc1`, the activation in experiment [1] was 0.147% (inactive) and -2.34% (inactive) and 4.63% (inactive). For the same molecule, the outcome in experiment [2] was inactive.

On to `Nc1ccc([N+](=O)[O-])cc1O`, for which the result in experiment [7] and in experiment [2] was inactive. In experiment [1], the activation is -3.53% (inactive) and -2.23% (inactive).

As for `CC(C)C(C)(C)C(C)(C)C(C)(C)S`, the result in experiment [2] was inactive.

As to `CCCCCCCCCCCCCCCC[N+](C)(C)C`, the activation in experiment [4] was 4.02% (inactive). Besides, the Potency result in experiment [3] and in experiment [6] was “inactive” throughout. Also, in experiment [2], the outcome was inactive. Further, the max response in experiment [5] was -6.14%.

As for `CC(C)(C)c1ccc(O)c(O)c1`, in experiment [1], the activation was 9.58% (inactive) and -7.97% (inactive). Further, the result in experiment [2] was inactive.

Regarding `CCCCC(CC)COC(=O)c1ccc(N(C)C)cc1` (configuration not stated), the activation in experiment [1] was -1.15% (inactive) and -5.13% (inactive). Moreover, the outcome in experiment [2] was inactive.
